# Screening results from PubChem BioAssay.
# MEKK2mut PB1 HTS – signal of MEK5 binding to mutant human MEKK2 PB1 domain; percent response, % at 10 µM; actives 0.35% (n = 290,000); bead flow cytometry, Alexa488-MEK5 binding to MEKK2 mutant; in the data active = percent response above about 24%, passing the limit was not always enough
# NTR1 agonist – activates human neurotensin receptor 1. actives 0.17% (n = 330,000). P30989. NTR1-U2OS beta-arrestin-GFP spot imaging, agonist mode. activation, % at 20 µM;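 active = activation at or above 40% of the spot to cytoplasm intensity ratio, with at least 20 cells analyzed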;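 note: 0% = DMSO without peptide and 100% = 100 nM NTR1 peptide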
# Target sequence (P30989 whole entry, looked up): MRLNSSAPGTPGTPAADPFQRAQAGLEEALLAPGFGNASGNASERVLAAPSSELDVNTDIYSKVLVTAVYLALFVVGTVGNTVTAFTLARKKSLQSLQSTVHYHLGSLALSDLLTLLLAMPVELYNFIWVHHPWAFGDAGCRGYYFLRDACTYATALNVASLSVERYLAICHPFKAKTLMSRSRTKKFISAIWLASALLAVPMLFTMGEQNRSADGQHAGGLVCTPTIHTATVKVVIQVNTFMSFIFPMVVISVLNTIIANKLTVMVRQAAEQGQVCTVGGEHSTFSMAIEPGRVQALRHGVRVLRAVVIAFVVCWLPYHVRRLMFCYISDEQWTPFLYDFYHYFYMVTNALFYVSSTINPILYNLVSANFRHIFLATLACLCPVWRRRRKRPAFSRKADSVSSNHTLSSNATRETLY
# MEKK2wt PB1 HTS – raises or lowers MEK5 binding to wildtype human MEKK2 PB1 domain. Q9Y2U5. bead flow cytometry, Alexa488-MEK5 binding to MEKK2 WT; actives lie on both sides. binding response (% of control), % at 10 µM. actives 1.1% (n = 290,000); in the data active = binding response below about 67% or above about 130%
# MEKK3 PB1 HTS – modulators (inhibitors or enhancers) of MEK5 binding to human MEKK3 PB1 domain | actives 1.4% (n = 290,000) | binding response (% of control), % at 10 µM | bead-based flow cytometry, Alexa488-MEK5 binding to MEKK3; actives lie on both sides; 0 = blocked by unlabeled MEK5, 100 = vehicle | Q99759 | AID 1529;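 active = binding response more than 3 SD above or below the average of its plate-row segment, actives on both sides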;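 note: Alexa488 bead fluorescence after subtracting the streptavidin-only scavenger bead signal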
# ANO1 block – mouse TMEM16A channel inhibition, primary screen; Q8BHY3; HEK293 TMEM16A/YFP iodide influx fluorescence, ionomycin; normalized B-score (activity score, 25-100; higher = stronger inhibition) at 10 µM; actives 1.2% (n = 310,000);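 active = ratio plate-corrected score three or more library SD toward inhibition, starting fluorescence score within five deviations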;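 note: score derived from kinetic fluorescence span divided by baseline fluorescence per well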
# ANO1 activ – activates or potentiates the mouse TMEM16A chloride channel; HEK293 TMEM16A/YFP-H148Q/I152L, iodide quench fluorescence; active compounds read low; B-score at 10 µM; Q8BHY3; actives 0.3% (n = 340,000); AID 623877;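 active = fluorescence-ratio B-score plate-corrected deviation score at least 3 library SD below zero, with starting fluorescence score within 5 deviations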;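 note: channel opened by trigger with iodide after compound preincubation; score built on the fluorescence ratio of max minus min over baseline; more negative score means more quench and so TMEM16A activation or potentiation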
# * = called active by the depositor; i = inactive; x = no result given. In the library only some 3.4% were active in any assay of this set; here they are far more common.
SMILES,MEKK2mut PB1 HTS,NTR1 agonist,MEKK2wt PB1 HTS,MEKK3 PB1 HTS,ANO1 block,ANO1 activ
COc1ccc(C)cc1S(=O)(=O)N(CC(=O)Nc1cccc([N+](=O)[O-])c1)c1ccc(C)c(C)c1,2,0,118,101,i,i
CC(=O)c1ccc(S(=O)(=O)NCCc2csc(-c3cccnc3)n2)cc1,6,1,103,101,i,i
Cc1ccc(-c2cc(-c3ccccc3Cl)[nH]n2)c(O)c1,2,9,107,105,i,i
CSCCC(NC(=O)c1ccccc1Cl)C(=O)NCCc1ccccn1 (centres undefined),x,-1,x,x,x,i
CC1(C)CC(=O)C(C2C3=C(CC(C)(C)CC3=O)Oc3c(Br)cc(Br)cc32)=C(O)C1 (centres undefined),0,8,100,100,25*,i
CCc1ccc(/C=N\n2cnnc2)cc1,-22,0,93,84,i,i
Cc1cc(Br)cc2cn[nH]c12,-28,-2,40*,79,i,i
O=C(CSC1=NCCS1)N1CCN(c2ccc(Cl)cc2)CC1,-6,0,89,92,i,i
CC(c1ccccc1)N1C(=O)c2ccc(C(=O)Nc3ccc(Br)cc3C(=O)O)cc2C1=O (centres undefined),0,15,100,102,100*,i
N#C/C(=C\c1cn[nH]c1-c1ccc(Cl)cc1)C(=O)NC1CC1,0,-1,102,96,i,i
Cc1ccc(C(=O)O)cc1NC(=S)NC(=O)c1ccc(COc2ccccc2)cc1,2,2,98,96,25*,i
COc1ccc(Cl)cc1NC(=S)NCCc1ccc(S(N)(=O)=O)cc1,7,1,104,105,i,-6.2*
C=CCN(C(=O)c1csnn1)C(C(=O)NC1CCCC1)c1ccccc1 (centres undefined),7,-1,103,101,i,i
Nc1nc2c(s1)CC(c1ccccc1)CC2 (centres undefined),7,-2,97,96,25*,i
O=C(N/N=C/c1cn(-c2ccccc2)nc1-c1cccnc1)c1ccc(F)cc1,-2,7,97,101,i,i
CC(C(=O)Nc1ccc(F)cc1Cl)N1CCN(S(=O)(=O)c2cccs2)CC1 (centres undefined),x,2,x,x,x,-21*
C/C(=N\NC(=O)c1cc2ccccc2cc1O)c1cc2ccccc2o1,5,13,101,102,100*,i
CCN(CC)S(=O)(=O)c1ccc(C(=O)Nc2cc(C)cc(C)c2)cc1,6,-7,107,106,i,i
COc1ccc(C(OCC(O)CN(C)C2CCCCC2)c2ccc(OC)cc2)cc1 (centres undefined),11,1,161*,106,i,i
Cc1[nH]nc2c1-c1nc3ccccc3nc1C(C)(C)C2,-2,1,92,94,25*,i
CCOC(=O)c1c(C)n(C)c2cc(CN(C)C)c(O)c(S(=O)(=O)c3ccccc3)c12,-12,-2,93,100,i,i
O=C(NCCc1ccccc1)c1cc(=O)c2ccccc2o1,-1,0,101,96,i,i
CC(Sc1ccc([N+](=O)[O-])cn1)C(=O)Nc1nccs1 (centres undefined),17,0,157*,103,i,i
Cc1nn(C(=O)c2cccnc2)c(C)c1Sc1ccc(Br)cc1,-7,-1,90,95,25*,i
Oc1ccccc1-c1nc2c3ccccc3c3ccccc3c2[nH]1,27,x,-12*,107,i,i
SMILES,MEKK2mut PB1 HTS,NTR1 agonist,MEKK2wt PB1 HTS,MEKK3 PB1 HTS,ANO1 block,ANO1 activ
COC(=O)CCCn1c(C)cc(C(=O)CCl)c1C,-6,-1,94,99,i,i
CC(=O)NCCSc1ccc(S(=O)(=O)N2CCCC2)cn1,x,-2,x,x,x,-21*
CCN(Cc1ccccc1)C(=O)c1c(-c2ccccc2Cl)noc1C,2,0,103,105,i,i
CS/C(=N\S(=O)(=O)c1cccs1)NC(=O)CSc1nc2ccccc2s1,-3,1,99,98,100*,i
CCOc1ccc(-n2ccc(=O)c(C(=O)Nc3ccc(S(=O)(=O)Nc4nccs4)cc3)n2)cc1,1,0,102,102,i,-23*
CC(C)(C)C(=O)NC(=S)NNC(=O)C(c1ccccc1)c1ccccc1,-1,18,106,107,100*,i
COc1ccc(/C=N/N(C(C)=O)c2nc(-c3ccc(C)cc3)cs2)cc1,4,6,107,109,i,-7.2*
CC12CCC(C(=O)O)(c3nc4cc([N+](=O)[O-])ccc4nc31)C2(C)C (centres undefined),-11,2,90,90,i,i
C#CCOCCOCCOCCNc1nc(N2CCOCC2)nc(N2CCN(C(=O)[C@H]([C@@H](C)CC)n3cc([C@@H](N)Cc4ccc(O)cc4)nn3)CC2)n1,5,-4,114,104,i,i
COc1ccc(S(=O)(=O)NC2CCCC2)c(Cl)c1Cl,8,-1,101,102,i,i
CC1CCCC(C)N1C(=O)COC(=O)CSc1ccc(C(N)=O)cc1[N+](=O)[O-] (centres undefined),x,-1,x,x,i,i
O=c1[nH]c(/C=C/c2ccc(Br)cc2)nc2c1cnn2-c1ccccc1,-5,5,81,81,i,x
CN1C/C(=C\c2ccc(N3CCOCC3)cc2)C(=O)/C(=C/c2ccc(N3CCOCC3)cc2)C1,-4,0,81,89,i,i
O=C(c1cc(-c2ccccc2Cl)nc2ccc(Br)cc12)N1CCN(c2ccccn2)CC1,-9,17,88,92,25*,i
CC1CCCCN1CCNC(=O)c1ccc2c(=O)n(Cc3ccc(Cl)cc3)c(=S)[nH]c2c1 (centres undefined),33*,35,169*,107,i,i
Nc1cc(S(=O)(=O)Nc2ccccc2Cl)ccc1N1CCOCC1,-2,2,98,103,i,i
CCOc1ccc(NC(=O)c2c3c(nc4ccccc24)CCC3)cc1,-5,2,92,95,i,i
COc1ccc(CCNC(=O)C2CC(=O)N(c3ccc(C)cc3)C2)cc1OC (centres undefined),3,-1,105,102,i,i
O=C(Nc1ccn(Cc2ccc(Cl)cc2)n1)c1ccccc1,1,4,107,109,25*,i
CC(=O)N1CCc2cc(S(=O)(=O)Nc3cccc(C(F)(F)F)c3)ccc21,-2,-2,98,101,25*,i
CS(=O)(=O)c1ccc(NCC2CCCO2)c([N+](=O)[O-])c1 (centres undefined),-3,0,102,99,i,i
CC(C)=CCc1c(O)cc(O)c2c(=O)c(O[C@@H]3O[C@@H](C)[C@H](O)[C@@H](O)[C@H]3O)c(-c3ccc(O)cc3)oc12,1,10,104,107,i,i
